Experimental data as given in PubChem BioAssay AID1347426 (Functional Genomics Laboratory (NCATS/FGL), 2020).
In all, about 31,000 sequences went through this assay and about 1,400 (4.5%) were called active. This excerpt belongs to a sample that is enriched for actives. A number with no mark means an inactive call.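 Rule for the calls: active = median seed-adjusted z-score above 1 or below -1; inactive = the rest.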

Assay: Novel Modifiers of Survival Motor Neuron (SMN) Protein: Gene Identification via Genome-wide siRNA Screen;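 note: luminescence tracks full-length SMN protein made from the SMN2 reporter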
Details: HEK293T SMN2-luciferase reporter, siRNA knockdown, 72 h; actives lie on both sides
Procedure, shortened: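 Luciferase signal, proportional to full-length SMN made from an SMN2 cDNA reporter in stable HEK293T cells, was read 72 h after siRNA reverse transfection. Values were expressed as MAD scores after non-targeting-control normalization and log10 conversion; seed analysis flagged off-targets.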

Sequence	median seed-adjusted z-score
GAUCAAGACUCUGCGCCUATT against HAND1	0.161
GCAUGAACAUUACGGAUAUTT against CARS	0
CCUCAUCCCUGUUACAACATT against JAG1	-0.32
CGGCUUGAAUUUGAUCUAUTT against AASDHPPT	0.64
GGCCGAAUUUAUAAAGGAATT against CHI3L1	0.145
GCCACGAAAAUCAAUGAGATT against EDF1	0.0783
CAACGGGACUAUUAUGAUATT against HNRNPC	-2.15 (active)
CGACCGCACCUGGAAUGAATT against PLA2G4D	-0.233
GGAUCCAGCUUUUCCUCGATT against ABCC10	-1.56 (active)
UCAUCGAACUGAAUACCAATT against STARD3	-0.314
GCAGCUCUGAGAACGGCAATT against ARHGEF1	-0.0658
AGAGCACAUCAAAUCAGAATT against PAX2	0.341
UACCAGAUCUCAAAAAGAATT against CCR5	-0.0281
CGGCCGAAGUAGUAAAAGATT against ADA	-0.242
ACUGCAAUCUGUUGCCCAATT against CLIC5	0
CUGUUGGUAUUGUCCACAATT against MAL	0.0733
GCACUAGCAGAGUCCGAAATT against OPRK1	-1.08 (active)
CAAAAUCCUUUGUGAGUAATT against GPR174	-0.324
GGAACACUAUGAUGAGUUUTT against U2AF1	2.08 (active)
GCAAUUUCUUGUUUCGUUATT against SLC9A6	-0.0831
GGUGCUCUCGGUUGCACAATT against U2AF1	2.08 (active)
CCUCUAACAUUGGUUCCAATT against XPNPEP1	-1.5 (active)

Sequence	median seed-adjusted z-score
CCAUUAACCACAUACCAGATT against TLR7	0.189
GGGAGACGGUAGAAUCAGATT against ATP13A4	-1.09 (active)
CGACAAGAUCAAAUACCCATT against LZTR1	0.293
GCGAUGAAAUUGUCGUGUATT against MAP3K9	-0.498
GGAAAACUGCGGCUGCAAATT against AP1S1	-1.04 (active)
CUCUACCAACAAUCACAAATT against NPTN	0.133
AGGACAAGCUGAAAAUCCATT against ZBTB7C	0.447
GUUCUACCGUGGACAGCAATT against CLCN1	0.314
CAGUCAAGCUUGGAGUUAATT against SYTL3	0.236
GACCUUAUAUGUGCAAGGATT against ZNF8	0.97
GCGGAGCAUUUGCAACAAATT against NR6A1	-0.287
GCAUCAACGCGGGAUUCCATT against TFAP4	-0.0515
UCACAGAGCCUAUUAUUUUTT against PRKY	0.168
ACUGUGAAAUUGGACCAAUTT against RABIF	0
GACCAAAAUUUGGAUACAATT against CTSL2	-1.04 (active)
CAUCGUCUCUGCUGACAAATT against TUBAL3	1.05 (active)
CGGAUUUGUUGCUAAAUGATT against PCDHB8	1.15 (active)
GAGUCUGUGGUGUACCUAATT against SALL4	-0.344
GAUUUCUAAUUAACACAAUTT against POLR1D	-0.0409
GAGACUAUAUCUACAUGAATT against SLITRK3	-0.564
GGAGGGAUAUGUUCCACGUTT against TP53BP2	0.157
GGUCUAUACAGAGUCAAUATT against MRCL3	-0.00909

Sequence	median seed-adjusted z-score
GAUGAUUUUUGGAGACCUATT against TRPV5	0.0879
GUUCCAUCCUGAUUCAAAUTT against PIGM	1.36 (active)
GGUUCACUUUGAUAGUACUTT against CLCA4	0.186
CCCGGUCACUUCUGAGAAATT against ZNF696	0.17
GGACAUUGGACUAACCCAATT against EFHB	0.675
CCACCACAGAUUUUCCUAUTT against CD300A	-0.414
GAAGAAUACAAACAGCAAUTT against CRCP	0
GAGUUAUACGAUCCAUGUATT against TXNL4A	-0.42
GCACAAAUCUCAAUAUUCATT against GPSM3	-0.641
GCAUGUACCAGGUUCAGUATT against LRFN1	0.605
ACCUGGUGGUGUCAACUCATT against PTOV1	0.115
GCAGAAUAACCUCCAGUAUTT against SLC35A2	1.06 (active)
GCAACUACGUUGACUUCUATT against CTNND2	-0.0491
GGAAUUCCUUUAAUGACGATT against RYR3	0
GGAACAAGUAUUUAGGAAATT against CAPSL	-0.168
CCAUAUCGAAUAAUAAUGATT against SCRT1	-0.483
CGGGAACUAUCCAAACAAUTT against DMBT1	-0.131
CGGGCAUUCUUAUUAGUCATT against SLC2A2	-0.498
AAGUUCCUAUCGGUCGUAUTT against HBZ	-0.0054
GCAGAAGACUAGAGAGACUTT against ABCC5	0.00533
UUACAUUGAUUACACUGGATT against RBM24	0.0471
GGAACAUCAUUCUACCCAATT against KIF15	-0.873

Sequence	median seed-adjusted z-score
AGACCGAACUGGUUUCGCUTT against CDKN2C	-0.0789
CAACUCCGUGGUUACCAAATT against PQBP1	-1.12 (active)
GCAAGCAGGUUAUCAACGATT against FLII	-0.353
ACCACCAAAUGAAGAAUAATT against AKR7A3	0.455
ACAGCUCCGUGUUGACUCATT against FOXG1	0.749
GUUGAUAAGUUUUACCGAUTT against ADAM19	0.0996
GGGUUACCCUGGUCAUUAATT against ZNHIT2	-0.339
GCCUUGAUGCUGAUCAUCATT against MEP1B	1.46 (active)
GAAAUUUGCGUGUGGAGUATT against TP53	0.214
GCAAUUCCCAAGAUCCUUATT against LAMB1	1.07 (active)
GGAUAAUACAGUUCGAUUATT against TAF5	-0.192
CCUCCGGAACAAGAACUAATT against ZNF397	-0.107
GGACAGAGGGCAACUAUAATT against KCNV2	-1.13 (active)
GACAAUCGACCGAAAGCAATT against PPP4C	1.15 (active)
GCAAGACCGAAGUAAACUATT against GPX4	-1.18 (active)
CAGCCUUACUCAAUUUGUATT against EFS	-0.299
CGUGGAAGGUGAGUAAUAATT against ZBTB40	0.187
GCAUGAACCAGUUAUCACATT against SCYL2	-0.0652
GGAUUACUCUUUUGGUGCATT against IRF5	-0.146
GGCAGUACAUGUACGAUGATT against AGXT2L2	-0.0495
CCAUGAAUUCUUACUUUUATT against VAC14	0.0825
CAACCAUAGUUAAAGUUAATT against TCP1	-1.02 (active)

Sequence	median seed-adjusted z-score
CAACAACUAUGACCCAGGATT against CHRNE	0.349
GAAACAUCCGUGAAAGAGATT against RABL4	-0.154
GCCUUAAAGACUUACCGAATT against USPL1	-1.87 (active)
CCAGGUGAAAUGUCAACUATT against HERC5	-0.422
GAACAGAUCCGGAAGAAGATT against NR1H2	0.069
CCACUUACCCUCAAAGAAATT against SLC4A5	1.3 (active)
GGUACUUCGUGAUCCGCAUTT against NECAP2	-0.539
CCUUAGGAAUGAAAUCGCUTT against SIPA1L1	0.0925
GGUCUAAAGGUGGAGAUAATT against EIF2C2	-0.183
GCAAGUGGUUUGUCAGUAATT against B3GALT5	0.144
GGUUUCAAGAUAACCCAAATT against POU2F3	-1.53 (active)
UAAUGACCCUAUCUAUAAATT against UGT2B17	-0.0203
GUUGUUCCUUUGUAUCCAATT against DHX32	-0.12
CCUAUACUGUGGGCUAUAATT against STARD4	0.173
GAUCCUCAGUAAACCUAUUTT against DDX46	-1.24 (active)
GUCUUUAGCUGACCUGAAUTT against DMD	-0.626
CAACCACACUAACGAGAUUTT against GLRX	-0.0561
AGAGCUAUGCUUUAGGUCUTT against S100A2	-0.0951
GGGACAUCCGAGAUCCUAATT against LAMB1	1.07 (active)
GAACAACACGACCAACAGATT against PRKD2	0.00493
